PMC4336329 (PLoS ONE, 2015)
Among all 310,000 compounds or so, about 14,000 (4.5%) showed an effect of 50% or more. Effects have a minus sign here. Many of the other results were omitted from the sample, so strong results are more common in it than they were.

target: human ether-à-go-go-related gene (hERG) potassium channel (human, UniProt Q12809); assay: primary screen, population patch clamp on CHO cells stably expressing hERG; higher = less effect of the substance
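Note: peak tail current of the secondary pulse compared with the same well before compound.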

Chain of human ether-à-go-go-related gene (hERG) potassium channel (Q12809 whole entry, looked up): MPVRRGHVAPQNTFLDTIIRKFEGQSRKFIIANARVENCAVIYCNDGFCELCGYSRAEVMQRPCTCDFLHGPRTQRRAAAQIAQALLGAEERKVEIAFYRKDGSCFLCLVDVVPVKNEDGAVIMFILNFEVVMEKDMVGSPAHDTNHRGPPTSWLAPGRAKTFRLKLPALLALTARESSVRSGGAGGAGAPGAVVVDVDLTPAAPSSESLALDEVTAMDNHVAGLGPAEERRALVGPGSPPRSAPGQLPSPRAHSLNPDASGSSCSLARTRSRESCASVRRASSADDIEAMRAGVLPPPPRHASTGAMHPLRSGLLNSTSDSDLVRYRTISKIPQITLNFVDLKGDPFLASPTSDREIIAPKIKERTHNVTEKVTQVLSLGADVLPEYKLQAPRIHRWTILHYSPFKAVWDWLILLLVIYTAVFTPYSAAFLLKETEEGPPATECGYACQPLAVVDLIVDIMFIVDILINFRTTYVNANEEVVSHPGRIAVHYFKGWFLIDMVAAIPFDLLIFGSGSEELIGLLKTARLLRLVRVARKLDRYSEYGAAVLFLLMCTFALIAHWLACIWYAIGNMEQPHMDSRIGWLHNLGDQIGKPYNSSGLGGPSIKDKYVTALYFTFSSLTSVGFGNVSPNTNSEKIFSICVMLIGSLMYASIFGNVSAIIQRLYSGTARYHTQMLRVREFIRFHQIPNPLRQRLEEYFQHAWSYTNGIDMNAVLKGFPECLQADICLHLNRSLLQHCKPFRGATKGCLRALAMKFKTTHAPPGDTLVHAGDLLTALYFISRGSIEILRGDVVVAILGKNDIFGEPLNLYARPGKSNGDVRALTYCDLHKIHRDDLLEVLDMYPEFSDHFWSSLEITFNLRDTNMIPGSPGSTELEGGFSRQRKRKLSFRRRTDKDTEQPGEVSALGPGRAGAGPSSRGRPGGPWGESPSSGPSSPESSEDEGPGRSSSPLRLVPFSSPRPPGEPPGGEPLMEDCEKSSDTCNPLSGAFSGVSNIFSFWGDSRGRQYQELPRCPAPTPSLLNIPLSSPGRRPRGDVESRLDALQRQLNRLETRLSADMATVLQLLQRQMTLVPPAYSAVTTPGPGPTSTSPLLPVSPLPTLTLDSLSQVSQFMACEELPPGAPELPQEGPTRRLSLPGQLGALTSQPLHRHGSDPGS

| SMILES | hERG current change (%, negative = inhibition) at 10uM [%] |
| --- | --- |
| CC(Oc1ccccc1)C(=O)N1CCC2(CC1)Oc1ccc(Cl)cc1C(=O)C21CC(c2ccccc2)=NO1 (centres unmarked) | 7.46 |
| CCN1C(=O)/C(=C/C=C2\N(CC)c3cc(S(=O)(=O)N(C)C)ccc3N2c2ccccc2)SC1=S | 0.17 |
| CCOC(=O)C1=C(c2cccc(Oc3ccccc3)c2)NC(=S)NC1C (centres unmarked) | -15.8 |
| COCCn1c(SCC(=O)N2CCCC2)nnc1-c1ccco1 | 18.6 |
| Fc1ccc(-[n+]2nc(Nc3ccccc3)sc2-c2c3ccccc3cc3ccccc23)cc1.[Cl-] | 18.2 |
| Cl.OC(c1ccccc1)(c1ccccc1)C1CN2CCC1CC2 (centres unmarked) | -45.2 |
| Cc1cc(C(c2nnnn2Cc2ccccc2)N2CCOCC2)c(C)n1-c1ccc2c(c1)OCO2 (centres unmarked) | -32.1 |
| COc1ccccc1/C=C(/NC(=O)c1ccccc1)C(=O)NCCN1CCOCC1 | 15.5 |
| c1ccc2c(OCCCCN3CCCC3)cccc2c1 | -27.1 |
| CCn1c2ccccc2c2cc(NC(=O)CSc3nnc(-c4ccc(OC)cc4)n3N)ccc21 | -10.9 |
| COc1ccc(CC2(CO)CCN(Cc3cccn3-c3ccccn3)CC2)cc1 | -75.4 |
| CCCCCn1ccc(=N)cc1.I | 11.7 |
| Cc1ccc(-c2nn(C)c(=O)c3ccccc23)cc1CNC(=O)c1ccco1 | -36.7 |
| CC(=O)N1CCN(c2ccc([N+](=O)[O-])cc2)CC1 | -55.9 |
| Cc1cc(C(=O)N/N=C/c2sc(N3CCOCC3)nc2-c2ccccc2)c(C)o1 | 8.26 |
| O=C(CN(Cc1ccccc1)C(=O)c1csnn1)NCc1ccc2c(c1)OCO2 | -23.4 |
| Cc1cnc(NC(=O)CN2CCN(c3ccccc3F)CC2)s1.Cl | 12.2 |
| CCN(C(=O)COC(=O)CSc1ccc(C(N)=O)cc1[N+](=O)[O-])C1CCCCC1 | 5.86 |
| O=C(NCC(O)c1ccc([N+](=O)[O-])cc1)c1cccc(S(=O)(=O)N2CCOCC2)c1 (centres unmarked) | -13 |
| O=S(=O)(c1cccc(-c2n[nH]c(=S)o2)c1)N1CCOCC1 | 14.9 |
| CC(=O)N1CCc2c(sc(NC(=O)CCS(=O)(=O)c3ccc(C)cc3)c2C(N)=O)C1 | 2.54 |
| Cc1c(Cl)cccc1NC(=O)CSc1nc(=O)n(CCCN2CCOCC2)c2c1CCC2 | -47.1 |

| SMILES | hERG current change (%, negative = inhibition) at 10uM [%] |
| --- | --- |
| O=c1ccc(-c2ccc([N+](=O)[O-])cc2)nn1-c1ccccc1 | -55 |
| O=C1CN(C(=O)CN2CCOCC2)C(c2ccccc2)c2cc(Br)ccc2N1 (centres unmarked) | -32.3 |
| Cc1ccc(-n2nc(C)c3c(C)c(CCC(=O)O)c(C)nc32)cc1 | 12.6 |
| CCOCCCNC(=O)c1cc2c(s1)-c1ccccc1SC2 | -5.28 |
| O=S(=O)(Nc1ccncc1)c1ccc(Cl)c(Cl)c1 | 18.4 |
| COc1ccc(OC)c(NC2=C(Cl)C(=O)N(Cc3ccccc3)C2=O)c1 | 5.06 |
| CCOc1ccc(OCCC(=O)OCC(=O)Nc2ccc3c(c2)OCCO3)cc1 | -5.02 |
| O=C(NCc1ccc(Cl)cc1)c1cccc(S(=O)(=O)N2CCCC2)c1 | -30.9 |
| O=[N+]([O-])c1ccc(Nc2ccccc2)c2nonc12 | -8.36 |
| Cc1ccc(C(=O)N/N=C\c2ccc(OC(=O)c3cccc(F)c3)cc2)cn1 | 11 |
| CCCCn1c(SCc2cccc([N+](=O)[O-])c2)nc2ccsc2c1=O | 10 |
| Cc1cc(C)n(-c2cc(N3CCN(S(=O)(=O)c4ccc(C)c(C)c4)CC3)ccc2[N+](=O)[O-])n1 | 15 |
| CCn1nc(C)c(CN2CCC(C(=O)Nc3cccc(-c4cccc(F)c4)c3)CC2)c1C | -67 |
| CCOC(=O)c1sc2ncn(C(CC)C(=O)OCC)c(=O)c2c1C (centres unmarked) | 1.12 |
| Cc1ccc(-c2csc(N3CCN(c4cc5c(cc4Cl)nc(-c4ccncc4)n5CCN4CCCCC4)CC3)n2)cc1 | 10.5 |
| COc1ccc(OC)c(CN2CCN(C(=O)CCNC(=O)c3ccc(Br)cc3)CC2)c1 | -45.7 |
| Cc1cccc(-n2c(SCC(=O)NCc3ccco3)nnc2-c2ccco2)c1 | -75.7 |
| CC1CCCCN1Cc1c(O)ccc2c(=O)c(-c3nc4ccccc4s3)c(N)oc12 (centres unmarked) | -60.6 |
| Cc1noc(C)c1C(=O)Nc1ccc(-c2nnc3n2CCCCC3)cc1 | 5.46 |
| NC(=O)NC1NC(=O)NC1=O (centres unmarked) | 11.9 |
| Cc1ccccc1CNC(=O)C1CCCN(c2nnc(C)c3c(C)n(-c4ccccc4)nc23)C1 (centres unmarked) | -5.38 |
| CCN1CCN(CCNC(=O)C2CCCN(Cc3nc(-c4cccc(Cl)c4)oc3C)C2)CC1 (centres unmarked) | -6.73 |
